# Measurements as given in PubChem BioAssay AID651687 (Broad Institute, 2012).
# Several values for one entry are separate records, joined by “and”; a condition that tells them apart may be missing. Identical values can stand only once. The whole screen tested about 350,000 compounds, of which about 600 (0.17%) were called active.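 How the source made its calls: active means every replicate shows inhibition of at least 40%; inconclusive means mean inhibition at least 40% but some replicate below; inactive means the rest.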 The full list was thinned out, with actives kept by preference.
# Test: inhibitors of PGC1a acetylation signal, primary screen, cell-based, U2OS, AlphaScreen, inhibitor mode (AID 651687);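 further: 0% = neutral control wells and 100% = positive control wells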
# Conditions: AlphaScreen anti-acetyl-lysine, at 15.6 µM, stronger effect = higher value, with virally co-expressed GCN5 acetyltransferase
row,SMILES,inhibition
1,Cc1cc(C)nc(SC(C)C(=O)N/N=C/c2cccs2)n1 (stereo unspecified),-4.85% (inactive)
2,COc1ccc(C(N)c2csc(NC(=O)Nc3cccc(C(F)(F)F)c3)n2)cc1 (stereo unspecified),-29.2% (inactive)
3,Cc1noc(C)c1C(=O)N(C)C[C@H]1OCc2ccccc2-c2c(n(C)c3ccccc23)C(=O)N([C@@H](C)CO)C[C@H]1C,-20.6% (inactive)
4,NC(=NC(=O)c1ccccc1)N1CCOCC1,84.1% (active)
5,CO[C@@H]1CN(C)C(=O)c2cc(NC(=O)c3ccccc3F)ccc2OC[C@H](C)NC[C@@H]1C,-5.95% (inactive)
6,CN(C)CC(=O)Nc1ccc2c(c1)[C@H]1C[C@H](CC(=O)NCc3ccc4c(c3)OCO4)O[C@@H](CO)[C@H]1O2,-4.35% (inactive)
7,C[C@@H]1CN([C@H](C)CO)S(=O)(=O)c2ccc(C#CC3CCCC3)cc2O[C@@H]1CN(C)Cc1ccccc1C(=O)O,-5.77% (inactive)
8,COc1ccccc1C(=O)Nc1ccc2c(c1)OC[C@@H](C)NC[C@H](C)[C@@H](OC)CN(C)C2=O,-5.63% (inactive)
9,CCOC(=O)c1ccc2[nH]c(C)c(CN3CCN(C)CC3)c(=O)c2c1,59.3% (active)
10,CCCNC(=O)N[C@H]1C=C[C@@H](CC(=O)NC2CCCCC2)O[C@H]1CO,-18.5% (inactive)
11,CO[C@H]1CN(C)C(=O)c2ccc(NC(=O)c3nc4ccccc4s3)cc2OC[C@@H](C)N(Cc2cncnc2)C[C@H]1C,10.9% (inactive)
12,Cc1noc(C)c1S(=O)(=O)Nc1ccc2c(c1)CC(=O)N([C@H](C)CO)C[C@@H](C)[C@@H](CN(C)C)O2,4.76% (inactive)
13,C[C@@H]1CCCCO[C@@H](CN(C)C(=O)c2ccccc2)[C@H](C)CN([C@@H](C)CO)C(=O)c2cc(NS(C)(=O)=O)ccc2O1,-1.5% (inactive)
14,O=C(CSC(=S)N1CCOCC1)c1ccccc1,-7.05% (inactive)
15,CN(C)C(=O)c1ccc(-c2ccc(C3[C@@H]4CN(C(=O)Nc5ccccc5)C[C@H]3N4)cc2)cc1 (stereo partly specified),-6.33% (inactive)
16,C[C@H](CO)N1C[C@H](C)[C@@H](CN(C)Cc2ccc(C(F)(F)F)cc2)Oc2ccc(NC(=O)Cn3cnnn3)cc2CC1=O,6.38% (inactive)
17,CCC(=O)N(C)C[C@H]1Oc2ncc(-c3ccc(C#N)cc3)cc2C(=O)N([C@@H](C)CO)C[C@H]1C,-11.3% (inactive)
18,CO[C@H]1CN(C)C(=O)c2ccc(NS(C)(=O)=O)cc2OC[C@@H](C)N(Cc2ccccc2)C[C@H]1C,4.39% (inactive)
19,O=C(C[C@@H]1CC[C@@H](NC(=O)c2cccnc2)[C@H](CO)O1)NCCN1CCCCC1,6.21% (inactive)
20,N#Cc1ccc(-c2ccc([C@@H]3[C@H]4CNC[C@@H]3N4Cc3ccc4c(c3)OCO4)cc2)cc1,48.1% (active)
21,COc1ccc(C#Cc2ccc([C@H]3[C@@H](CO)N4CCCCN(S(=O)(=O)c5cn(C)cn5)C[C@H]34)cc2)cc1,-2.67% (inactive)
22,Cc1ccnc(NC(=O)c2ccc(Cl)c([N+](=O)[O-])c2)c1,3% (inactive)

row,SMILES,inhibition
1,O=C(C1CCCC1)N1CC(=O)N2[C@@H](CO)[C@H](c3ccc(C#CC4CCCC4)cc3)[C@@H]2C1,-10.1% (inactive)
2,O=C(C[C@@H]1C=C[C@@H](NS(=O)(=O)c2ccc(F)cc2)[C@@H](CO)O1)NCCN1CCCCC1,4.96% (inactive)
3,C[C@@H]1CCCCO[C@H](CN(C)C(=O)c2ccccc2)[C@@H](C)CN([C@H](C)CO)C(=O)c2cc(NC(=O)c3ccccc3)ccc2O1,5.89% (inactive)
4,C[C@@H]1CN([C@@H](C)CO)C(=O)c2cc(NC(=O)c3ccncc3)ccc2O[C@@H]1CN(C)S(C)(=O)=O,6.79% (inactive)
5,Cc1ccc(S(=O)(=O)Nc2ccc3c(c2)C(=O)N([C@H](C)CO)C[C@@H](C)[C@H](CN(C)Cc2ccccc2)O3)cc1,-12.1% (inactive)
6,Cc1ccc(S(=O)(=O)Nc2ccc3c(c2)C(=O)N([C@@H](C)CO)C[C@H](C)[C@@H](CN(C)Cc2ccc4c(c2)OCO4)O3)cc1,1.59% (inactive)
7,C[C@@H]1CN([C@H](C)CO)C(=O)Cc2cc(NC(=O)Cn3cnnn3)ccc2O[C@H]1CN(C)CC1CCCCC1,-7.22% (inactive)
8,C[C@@H]1CN([C@@H](C)CO)C(=O)c2cc(NS(C)(=O)=O)ccc2O[C@H]1CN(C)C(=O)Nc1ccc(F)cc1,0.678% (inactive)
9,CN(C)Cc1cn(CC[C@H]2CC[C@@H](NS(=O)(=O)c3ccccc3)[C@H](CO)O2)nn1,-1.22% (inactive)
10,O=C(N/N=C\c1cc2c(cc1Cl)OCO2)c1ccc(Br)s1,-10.7% (inactive)
11,COc1ccc(NC(=O)N2C[C@H](O)COC[C@H]3O[C@@H](CC(=O)NC4Cc5ccccc5C4)CC[C@@H]32)cc1,1.58% (inactive)
12,C[C@@H]1CN([C@@H](C)CO)C(=O)c2cc(NC(=O)CCCCCC(=O)Nc3ccccc3N)ccc2O[C@@H](C)CCCCO[C@@H]1CN(C)CC1CCCCC1,3.98% (inactive)
13,C[C@@H]1CCCCO[C@H](CN(C)C(=O)Nc2ccccc2)[C@H](C)CN([C@H](C)CO)C(=O)c2cc(N(C)C)ccc2O1,0.535% (inactive)
14,CNC[C@H]1Oc2ccc(NS(=O)(=O)c3ccc(F)cc3)cc2CC(=O)N([C@H](C)CO)C[C@H]1C,-12.8% (inactive)
15,CCNC(=O)Nc1ccc2c(c1)C(=O)N(C)[C@@H]1CC[C@@H](CC(=O)NC3CCCCC3)O[C@H]1CO2,1.93% (inactive)
16,C[C@H]1CN([C@@H](C)CO)C(=O)c2cc(-c3ccc(C#N)cc3)cnc2O[C@@H]1CN(C)Cc1ccncc1,-4.55% (inactive)
17,O=C(C[C@@H]1CC[C@H](NC(=O)Nc2ccc3c(c2)OCO3)[C@H](CO)O1)NCc1ccccc1,2.06% (inactive)
18,COCC(=O)N1[C@H](CO)[C@@H](c2ccccc2)C12CN(Cc1cc(F)ccc1F)C2,3.15% (inactive)
19,Cc1noc(C)c1NC(=O)N(C)C[C@H]1OCCCC[C@H](C)Oc2ccc(NC(=O)Cc3ccccc3)cc2C(=O)N([C@H](C)CO)C[C@@H]1C,0.037% (inactive)
20,COc1ccc(-c2ccc(CCC(=O)O)n2-c2ccc(O)cc2)cc1,1.05% (inactive)
21,COc1ccc(NC(=O)CN2C(=O)NC(C)(c3ccccc3)C2=O)cn1 (stereo unspecified),0.857% (inactive)
22,O=C(C1CCCC1)N1CC(=O)N2[C@H](CO)[C@H](c3ccc(Br)cc3)[C@@H]2C1,-9% (inactive)

row,SMILES,inhibition
1,O=C(Nc1ccc(C(F)(F)F)cc1)N[C@@H]1CC[C@H](CCNC(=O)c2ccccc2F)O[C@H]1CO,10.8% (inactive)
2,N=C1C(c2nc3ccccc3s2)=C(O)CN1NC(=O)c1ccc([N+](=O)[O-])cc1,100% (active)
3,CN1CCN(CCC(=O)N/N=C/C=C2\N(C)c3ccccc3C2(C)C)CC1,17.1% (inactive)
4,Cc1ccc(C)n1NC(=O)c1ccc([N+](=O)[O-])cc1,2.46% (inactive)
5,O=C(CC(F)(F)F)N1C[C@H]2[C@@H](c3ccccc31)[C@H](CO)N2C(=O)Cc1ccccc1,9.3% (inactive)
6,CCCN1C[C@@H](C)[C@@H](OC)CN(C)C(=O)c2cc(NC(=O)C3CCC3)ccc2OC[C@H]1C,-10.1% (inactive)
7,COc1ccc(NC(=O)/C(Cl)=C(/Cl)S(=O)Cc2ccc(C)cc2)cn1 (stereo unspecified),69.3% (active)
8,N#C[C@H]1[C@H](c2ccc(-c3cccc(F)c3)cc2)[C@@H](CO)N1C(=O)NC1CCCC1,4.29% (inactive)
9,COc1ccc(-c2ccc3c(c2)[C@@H]2[C@@H](CCN2C(=O)c2cccc(F)c2)[C@H](CO)N3)cc1,6.58% (inactive)
10,C[C@@H]1CN([C@H](C)CO)C(=O)c2cc(NS(=O)(=O)c3cn(C)cn3)ccc2O[C@@H](C)CCCCO[C@@H]1CN(C)C(=O)CCC(F)(F)F,-2.59% (inactive)
11,COc1ccc(S(=O)(=O)N(C)C[C@@H]2Oc3ccc(NC(=O)Cc4cn(C)c5ccccc45)cc3C(=O)N([C@H](C)CO)C[C@H]2C)cc1,-8.14% (inactive)
12,Cc1noc(C)c1NC(=O)N(C)C[C@@H]1Oc2ccc(NC(=O)Nc3ccc4c(c3)OCO4)cc2CC(=O)N([C@H](C)CO)C[C@H]1C,-8.32% (inactive)
13,COc1cc(NC(=O)c2cncc(-c3ccc(C#N)cc3)c2)cc(C(=O)Nc2cccc(C(F)(F)F)c2)c1,4.55% (inactive) and 7.38% (inactive)
14,Cc1noc(C)c1S(=O)(=O)Nc1ccc2c(c1)CC(=O)N([C@@H](C)CO)C[C@H](C)[C@H](CN(C)S(=O)(=O)c1ccc(Cl)cc1)O2,10.3% (inactive)
15,Cc1noc(C)c1NC(=O)N(C)C[C@@H]1OCCCC[C@H](C)Oc2ccc(NS(=O)(=O)c3c(C)noc3C)cc2C(=O)N([C@@H](C)CO)C[C@@H]1C,-1.1% (inactive)
16,CCNC(=O)C[C@@H]1CC[C@@H]2[C@@H](COc3ccc(NC(=O)Nc4ccccc4F)cc3C(=O)N2C)O1,2.36% (inactive)
17,N[C@@H](Cc1ccccc1)C(=O)N1CCOCC1,-8.48% (inactive)
18,CCCNC(=O)C[C@H]1CC[C@H]2[C@@H](COC[C@H](O)CN2C(=O)CC)O1,3.49% (inactive)
19,O=C(c1cccnc1)N1C[C@H]2[C@@H](c3ccccc31)[C@H](CO)N2C(=O)C1CC1,8.96% (inactive)
20,CCC(=O)N1CC(=O)N2[C@@H](CO)[C@H](c3ccc(C#CCC(C)C)cc3)[C@@H]2C1,-4.62% (inactive)
21,CC(C)NC(=O)Nc1ccc2c(c1)C(=O)N([C@@H](C)CO)C[C@@H](C)[C@@H](CN(C)S(=O)(=O)c1ccc(F)cc1)OCCCC[C@H](C)O2,-0.972% (inactive)
22,CCCC(=O)Nc1ccc2c(c1)C(=O)N(C)[C@@H]1CC[C@H](CC(=O)NCCN3CCCCC3)O[C@@H]1CO2,1.12% (inactive)
